Laboratory results published in the supplement of paper PMC6555819.

tested on: RARg homodimer (NR concentration 270 nM); test: PBM binding z-score (relative to random genomic background probes); higher = stronger binding; sequences stand for … in GC…GCGATTGACAGCGTAGAATGAAGG
Summary of the method: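 Ligand-free nuclear receptor dimers were applied to custom Agilent 4×180K protein-binding microarrays whose double-stranded probes carried direct-repeat seeds, single-nucleotide variants, half-site ablations and random human genomic background sequences in 34-nt variable regions. Incubation lasted 1 h. Binding z-scores were computed against the random background probes from regression-normalized fluorescence.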

Sequence | PBM binding z-score
GTACCGAGGTGAATAGGTCGTTGATGAGTAGGCG | 1.64
ATATGTAGGTTAGCTTGGGTCATTCAGACTAGGC | 1.67
TCATATAGGTAATACAGGTGAAAGTAGGCATCTA | 0.742
GCTGCTAGGTCAGGTTGGTCAGCTCACGGGTACG | 3.52
GCTTGTAGATCAAGGTTCAGAAAGACTAAGCTAA | 0.173
CCTCGGAGGACTGAAGGTCAGAGCTGTCCGCTTT | 1.87
ATCTCTAGGTAAAGATAGTTCAGTCAATGCAAAT | 0.808
GCGACTGAGGCATCAGCAGGTTACCATAACTTAA | -0.35
ACTAGTTGGTCAGCTGAGGTCACAGACAATTCGG | 3.84
AGAATGAGGTTATTAACATCAGGGAATTGCGGTC | 0.779
CTACCAAGGTGAACAAAGTCGTTGATTACTATTC | 0.808
CCTACTGGGCCAAGGTCATGGATCAGTCAAAGCA | 3.48
TCATATACGTAATACAGGTGAAAGTCGGCATCTA | 0.567
ATCTCTAGGTAACCAAGTTCAGTGAGTGCCGAAC | 0.796
TCAAGTAGGTTAGTCGGGGCATTCAGCCAACATA | 0.362
TAGCCTAGGTCATTGGCCCAGTATAGTACGCATC | 4.14
GCTAGTTGGTCAGTAAAAGTTCACACACCGGTCG | 2.42
GCTGCTAGGTCAGGTTGGTCCGCTAACGGGTACG | 3.46
CCTAGTCGGTCAGGAGGTCACACACCGGATATGA | 5.46
CGTCCAAAGTCAAGGTCAGTGAAAGAGACTCGAA | 3.58

Sequence | PBM binding z-score
CCTCACGGGTCACGAGGTTATAGCACGACGAGCG | 5.33
TCGAGTAGGTAAGTCGGGGCATTCAGCCAACATA | -0.571
CGTCCAAGGTGAAGGTCAGTGAAAGAGACTCGAA | 3.88
TCATATAGCTAAATGCTAGGTGAAAGTCCGATCT | 0.129
CCTTACGGGTCAAGGATATAGCACGGGTGGTACG | 4.5
ACTATTAGTTGACTTAGGGTAACCGATACGACGC | 0.754
CCTTATGGGTCAAGGTTATAGCACGGGTGGTACG | 4.26
TCATATAGGTAATACATGTGAAAGTCGGCATCTA | 0.544
AGTCAAAGTTCAGGACGTGGTAACGTAAAGCACG | 4.85
CCTACTGGGCCAAAGGTCAATGATTCCAATGCTC | 4.85
CATCCTAGGTCAGGGCCAGTATAGGAGGAACGTT | 4.12
ACTGACAGGTGATGAAGGTAACTCAGGCTATCAT | 0.358
ACAGACAGGTGAGTGAAGATAACTCAGCTGGACG | 0.475
ACTATTAGTTGAGACGAGGACAACCGATAGGTTG | 0.902
TCGAGTAGGTTAGTCGCGGCATTCAGCCAACATA | -0.495
CCTACTGGGCCATCAGGTCATTAATATCAACGTT | 1.8
CCGACTGGTGCAAAGGTTACCATACTCAGTACGA | 1.32
TTACCAAGGTGAGGTGAGGTCGTTGATCCAACTC | 1.41
CCGAGTAGGGTATGGGGCATTCAGGCAACGGTGA | -0.189
CCTGCTAGGTCGATGGTCAGCTAAAGCAGCTCGC | 0.416
